A number with no mark means an inactive call. Records with an inconclusive call do not appear. Entries that show only a call come without a potency. Active and inactive are the calls of the source. Unless noted, calls come from the whole dose curve; as a rule, active = well fitted curve in the direction sought with a large enough effect in the repeat runs; inconclusive = weak or mixed curves; inactive = no such curve, though single readings can be large; an effect the other way counts as inactive or inconclusive.
Columns and labels:
[1] = qHTS assay to identify small molecule agonists of the sonic hedgehog signaling (Shh) pathway (AID 1259368; calls by dose curve;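 note: NIH/3T3-derived 3T3Gli1-Luc cells carrying a stable Gli1-driven firefly luciferase reporter; series mostly up to about 92 µM; nearly all actives have a fitted effect of over 15% in size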)
How it was run: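 Hedgehog pathway agonism scored by increased firefly luciferase luminescence in 3T3Gli1-Luc cells treated 24 hr at 37 C; detection used a 30 min room-temperature reagent incubation.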

[2] = qHTS assay to identify small molecule antagonists of the sonic hedgehog signaling (Shh) pathway (AID 1259369; calls by dose curve; note: nearly all actives have a fitted effect of over 45% in size; note: potency is the fitted concentration of half-maximal effect)
How it was run: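 NIH/3T3 stable Gli1-Luc clone, 2,000 cells/well, 4hr settle; cpd + conditioned medium 24hr; Luc reagent 30min RT; luminescence.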

[3] = target: Estrogen receptor beta (Homo sapiens) (UniProt Q92731); assay: qHTS assay to identify small molecule agonists of the estrogen receptor beta (ER-beta) signaling pathway (AID 1259377; active = well fitted activation curve with a large enough effect in the signal ratio in the repeat runs, not every such curve was filed as active; the % refers to the signal ratio)
Chain of Estrogen receptor beta (Homo sapiens) (Q92731 whole entry, looked up): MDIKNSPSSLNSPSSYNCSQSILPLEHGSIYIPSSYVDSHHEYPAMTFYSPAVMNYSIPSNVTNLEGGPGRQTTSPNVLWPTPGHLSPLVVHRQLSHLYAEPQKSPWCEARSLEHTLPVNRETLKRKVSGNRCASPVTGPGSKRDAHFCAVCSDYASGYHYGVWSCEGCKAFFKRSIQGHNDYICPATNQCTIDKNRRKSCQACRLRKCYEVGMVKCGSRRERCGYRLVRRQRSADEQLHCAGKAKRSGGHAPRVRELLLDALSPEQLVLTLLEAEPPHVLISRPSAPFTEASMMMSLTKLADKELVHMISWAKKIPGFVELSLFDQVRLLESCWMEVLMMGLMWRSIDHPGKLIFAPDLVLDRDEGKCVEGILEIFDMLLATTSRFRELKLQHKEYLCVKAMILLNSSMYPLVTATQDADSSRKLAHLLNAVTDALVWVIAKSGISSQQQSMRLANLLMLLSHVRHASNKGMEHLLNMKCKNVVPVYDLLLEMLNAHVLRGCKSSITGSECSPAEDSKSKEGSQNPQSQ
How it was run: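 qHTS in ER-beta-UAS-bla HEK293T cells: 6 hr settling, then 16 hr compound at 37C, then LiveBLAzer substrate 2 h at RT before fluorescence reading.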

[4] = target: Estrogen receptor beta (Homo sapiens) (UniProt Q92731); assay: qHTS assay to identify small molecule antagonists of the estrogen receptor beta (ER-beta) signaling pathway (AID 1259378; active = well fitted inhibition curve with a large enough effect in the signal ratio in the repeat runs, not every such curve was filed as active; the % refers to the signal ratio)
How it was run: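 ER-beta-UAS-bla HEK293T cells in 2% charcoal-stripped FBS medium treated with compound plus 1nM final 17-beta-estradiol for 16 hr at 37C. Beta-lactamase reporter read by FRET substrate fluorescence after 2 hours at room temperature.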

[5] = qHTS assay to identify small molecule agonists of the androgen receptor (AR) signaling pathway in the presence of an antagonist - cell viability counter screen (AID 1259379);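 note: MDA-kb2 human breast cancer cells carrying an MMTV luciferase reporter; series mostly up to about 92 µM; nearly all actives have a fitted effect of over 25% in size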
How it was run: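 MDA-kb2 viability measured by CellTiter-Fluor fluorescence in the same wells as the luciferase signal; nilutamide 3.0uM final; 15-point compound titration; 16 hr at 37C.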

[6] = qHTS assay to identify small molecule agonists of the estrogen receptor beta (ER-beta) signaling pathway - cell viability counter screen (AID 1259380); note: nearly all actives have a fitted effect of over 30% in size
How it was run: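 Measured: luminescence from CellTiter-Glo after 30 min at room temperature, added to wells already read for the LiveBLAzer FRET reporter (2 hr substrate); ER-beta-UAS-bla HEK293T cells had 16 hr compound treatment at 37C, 5% CO2.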

[7] = qHTS assay to identify small molecule antagonists of the estrogen receptor beta (ER-beta) signaling pathway - cell viability counter screen (AID 1259382); note: series mostly up to about 92 µM; nearly all actives have a fitted effect of over 55% in size
How it was run: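 Readout: luminescence, CellTiter-Glo, same wells as bla assay. System: ER-beta-UAS-bla GripTite HEK293T, 2% charcoal-stripped FBS. Exposure: compounds plus 1nM 17-beta-estradiol, 16 hr, 37C.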

[8] = target: Estrogen receptor (Homo sapiens) (UniProt P03372); assay: qHTS assay to identify small molecule agonists of the estrogen receptor alpha (ER-alpha) signaling pathway in the presence of an antagonist (AID 1259383; calls by dose curve; note: top concentration of the series differs between compounds; nearly all actives have a fitted effect of over 15% in size)
Chain of Estrogen receptor (Homo sapiens) (P03372 whole entry, looked up): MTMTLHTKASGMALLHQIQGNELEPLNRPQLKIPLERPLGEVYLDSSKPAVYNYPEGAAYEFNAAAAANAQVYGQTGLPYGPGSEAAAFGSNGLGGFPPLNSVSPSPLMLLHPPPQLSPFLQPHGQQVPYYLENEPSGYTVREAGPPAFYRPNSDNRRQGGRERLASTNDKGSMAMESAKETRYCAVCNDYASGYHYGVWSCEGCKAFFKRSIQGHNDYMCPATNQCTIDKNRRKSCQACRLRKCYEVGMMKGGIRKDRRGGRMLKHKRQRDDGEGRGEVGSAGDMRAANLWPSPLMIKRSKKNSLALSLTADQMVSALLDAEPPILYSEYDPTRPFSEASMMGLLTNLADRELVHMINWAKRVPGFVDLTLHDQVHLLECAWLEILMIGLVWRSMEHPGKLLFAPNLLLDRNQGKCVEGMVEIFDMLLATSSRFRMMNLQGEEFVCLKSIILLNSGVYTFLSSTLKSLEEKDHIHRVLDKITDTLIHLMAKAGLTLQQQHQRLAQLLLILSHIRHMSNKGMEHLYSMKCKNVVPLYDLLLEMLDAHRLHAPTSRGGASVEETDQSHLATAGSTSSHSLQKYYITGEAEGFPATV
How it was run: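 Quantitative HTS confirmation: compounds titrated at 15 concentrations onto estrogen-deprived VM7Luc4E2 cells carrying a four-ERE luciferase construct, with ICI-182,780 present at 10.0nM final. Signal is luminescence after 22hr exposure.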

[9] = qHTS assay to identify small molecule agonists or antagonists of the thyroid stimulating hormone receptor (TSHR) signaling pathway - wild type cell line counter screen (AID 1259384; calls by dose curve)
How it was run: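 Wild-type Hek293 cells, 800/well, 18 h at 37C, then compound with Ro20-1724 for 30 min RT. cAMP by HTRF (cAMP-d2/anti-cAMP cryptate), 1 h RT, fluorescence read. 15 concentrations, triplicates.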

[10] = target: Thyrotropin receptor (Homo sapiens) (UniProt P16473); assay: qHTS assay to identify small molecule antagonists of the thyroid stimulating hormone receptor (TSHR) signaling pathway (AID 1259385; calls by dose curve; note: nearly all actives have a fitted effect of over 20% in size)
Chain of Thyrotropin receptor (Homo sapiens) (P16473 whole entry, looked up): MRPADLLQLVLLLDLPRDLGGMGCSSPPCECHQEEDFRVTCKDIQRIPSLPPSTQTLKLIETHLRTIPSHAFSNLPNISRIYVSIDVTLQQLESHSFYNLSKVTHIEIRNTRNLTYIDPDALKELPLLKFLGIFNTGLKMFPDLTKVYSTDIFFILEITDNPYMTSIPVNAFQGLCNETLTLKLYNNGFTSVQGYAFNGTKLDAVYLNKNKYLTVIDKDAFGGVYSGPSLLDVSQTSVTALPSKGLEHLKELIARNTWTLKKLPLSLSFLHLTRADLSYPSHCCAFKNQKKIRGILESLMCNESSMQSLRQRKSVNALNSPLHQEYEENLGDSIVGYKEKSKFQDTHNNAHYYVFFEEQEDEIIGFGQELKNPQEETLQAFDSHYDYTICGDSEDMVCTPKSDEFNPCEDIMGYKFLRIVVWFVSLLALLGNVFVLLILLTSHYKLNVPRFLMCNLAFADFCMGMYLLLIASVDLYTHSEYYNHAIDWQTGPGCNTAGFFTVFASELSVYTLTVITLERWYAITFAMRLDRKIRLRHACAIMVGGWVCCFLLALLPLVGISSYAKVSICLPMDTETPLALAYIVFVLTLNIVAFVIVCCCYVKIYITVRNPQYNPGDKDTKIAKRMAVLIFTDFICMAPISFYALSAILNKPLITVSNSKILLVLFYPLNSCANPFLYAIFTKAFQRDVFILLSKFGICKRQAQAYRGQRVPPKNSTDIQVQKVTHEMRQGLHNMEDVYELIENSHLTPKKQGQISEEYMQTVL
How it was run: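 TSHR-HEK293 cells (800/well) plated 18 h, then compounds with Ro20-1724 and TSH at 1.5 ng/mL final, 30 min at room temperature. cAMP quantified by HTRF (cAMP-d2/anti-cAMP-cryptate, 1 h); 15 concentrations in triplicate.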

[11] = qHTS assay to identify small molecule agonists of the estrogen receptor alpha (ER-alpha) signaling pathway in the presence of an antagonist - cell viability counter screen (AID 1259386);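 note: series mostly up to about 92 µM; cells exposed to compounds for 22 h at 37 °C before the viability read; nearly all actives have a fitted effect of over 30% in size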
How it was run: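 The test measures whether compounds kill ER-alpha reporter cells (VM7Luc4E2) under antagonist co-treatment (ICI-182,780, 10.0nM). Fluorescence from CellTiter-Fluor is read after a 22hr exposure.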

[12] = target: Progesterone receptor (Homo sapiens) (UniProt P06401); assay: qHTS assay to identify small molecule agonists of the progesterone receptor (PR) signaling pathway (AID 1346784; calls by dose curve; note: nearly all actives have a fitted effect of over 30% in size)
Chain of Progesterone receptor (Homo sapiens) (P06401 whole entry, looked up): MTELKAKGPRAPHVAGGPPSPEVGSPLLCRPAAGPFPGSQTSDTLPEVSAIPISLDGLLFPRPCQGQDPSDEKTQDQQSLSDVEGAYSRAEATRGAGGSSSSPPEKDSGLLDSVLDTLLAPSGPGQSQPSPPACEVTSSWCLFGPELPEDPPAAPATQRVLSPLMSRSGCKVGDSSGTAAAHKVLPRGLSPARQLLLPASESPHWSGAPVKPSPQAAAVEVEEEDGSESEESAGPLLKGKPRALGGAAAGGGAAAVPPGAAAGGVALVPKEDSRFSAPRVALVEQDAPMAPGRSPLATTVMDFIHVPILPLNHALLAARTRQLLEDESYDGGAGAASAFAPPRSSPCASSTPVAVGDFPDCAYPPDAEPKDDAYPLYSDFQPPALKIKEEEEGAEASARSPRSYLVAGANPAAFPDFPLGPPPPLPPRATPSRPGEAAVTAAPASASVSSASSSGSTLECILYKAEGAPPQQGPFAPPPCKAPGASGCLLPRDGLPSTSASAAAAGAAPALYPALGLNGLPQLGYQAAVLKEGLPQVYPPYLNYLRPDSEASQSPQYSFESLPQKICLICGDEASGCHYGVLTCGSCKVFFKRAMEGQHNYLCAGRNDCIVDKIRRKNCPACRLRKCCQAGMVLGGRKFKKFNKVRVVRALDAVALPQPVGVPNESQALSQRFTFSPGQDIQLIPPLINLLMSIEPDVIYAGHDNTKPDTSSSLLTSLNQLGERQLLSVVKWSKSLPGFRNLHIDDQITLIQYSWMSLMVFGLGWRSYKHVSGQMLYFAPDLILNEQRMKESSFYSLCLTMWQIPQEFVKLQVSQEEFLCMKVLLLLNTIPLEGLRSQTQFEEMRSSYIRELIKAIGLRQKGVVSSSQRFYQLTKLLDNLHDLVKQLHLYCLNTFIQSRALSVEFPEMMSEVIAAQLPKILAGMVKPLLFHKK
How it was run: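 Fluorescence from LiveBLAzer B/G FRET substrate cleavage (2 hr, RT) reported PR activation in PR-UAS-bla HEK 293T cells treated 16 hr at 37C/5% CO2 with compounds; medium contained 2% charcoal-stripped FBS.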

[13] = target: Progesterone receptor (Homo sapiens) (UniProt P06401); assay: qHTS assay to identify small molecule antagonists of the progesterone receptor (PR) signaling pathway (AID 1346795; active = well fitted inhibition curve with a large enough effect in the signal ratio in the repeat runs, not every such curve was filed as active; the % refers to the signal ratio)
How it was run: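 Fluorescence intensity measured 2 hr after adding beta-lactamase FRET substrate to PR-UAS-bla HEK293T cells that had been co-treated 16 hr with compound and 1 nM R5020 (final concentration) in 2% charcoal-stripped FBS.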

[14] = qHTS assay to identify small molecule antagonists of the progesterone receptor (PR) signaling pathway - cell viability counter screen (AID 1346798); note: series mostly up to about 92 µM; nearly all actives have a fitted effect of over 50% in size
How it was run: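 CellTiter-Glo luminescence; PR-UAS-bla HEK293T, 3,000 cells/well; compound + R5020, 16 hr, 37C/5% CO2; 30 min RT before read.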

[15] = qHTS assay to identify small molecule agonists of the progesterone receptor (PR) signaling pathway - cell viability counter screen (AID 1346799; calls by dose curve; note: nearly all actives have a fitted effect of over 45% in size)
How it was run: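 In parallel with the beta-lactamase readout, cytotoxicity toward PR-UAS-bla HEK293T cells was measured by CellTiter-Glo luminescence following 16 hr compound incubation in 2% charcoal-stripped FBS medium.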

[16] = qHTS assay to identify small molecule antagonists of the TGF-beta/Smad signaling pathway - cell viability counter screen (AID 1346824); note: nearly all actives have a fitted effect of over 50% in size
How it was run: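 SBE-bla HEK 293T cells, incubated overnight, then compound plus 0.25 ng/mL TGF-beta1 (stock added) for 5 hr at 37 C. Viability was read in the same wells by CellTiter-Glo luminescence after 30 min at room temperature.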

[17] = qHTS assay to identify small molecule agonists of the TGF-beta/Smad signaling pathway - cell viability counter screen (AID 1346829); note: top concentration of the series differs between compounds; nearly all actives have a fitted effect of over 45% in size
How it was run: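 After overnight seating at 37 C and 5% CO2, reporter cells got compounds for 5 hr and FRET substrate for 2 hr; cell viability then came from CellTiter-Glo luminescence.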

[18] = qHTS assay to identify small molecule agonists of the TGF-beta/Smad signaling pathway (AID 1346859; active = well fitted activation curve with a large enough effect in the signal ratio in the repeat runs, not every such curve was filed as active; the % refers to the signal ratio; note: series mostly up to about 77 µM)
How it was run: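 After overnight seeding, SBE-bla HEK 293T cells are dosed with compounds in DMSO and kept 5 hr at 37 C, 5% CO2. LiveBLAzer-type FRET substrate is then applied for 2 hr at room temperature.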

[19] = target: Thyrotropin-releasing hormone receptor (Homo sapiens) (UniProt P34981); assay: qHTS assay to identify small molecule antagonists of the thyrotropin-releasing hormone receptor (TRHR) signaling pathway (AID 1346877; active = well fitted inhibition curve with a large enough effect in the repeat runs, not every such curve was filed as active; note: series mostly up to about 51 µM)
Chain of Thyrotropin-releasing hormone receptor (Homo sapiens) (P34981 whole entry, looked up): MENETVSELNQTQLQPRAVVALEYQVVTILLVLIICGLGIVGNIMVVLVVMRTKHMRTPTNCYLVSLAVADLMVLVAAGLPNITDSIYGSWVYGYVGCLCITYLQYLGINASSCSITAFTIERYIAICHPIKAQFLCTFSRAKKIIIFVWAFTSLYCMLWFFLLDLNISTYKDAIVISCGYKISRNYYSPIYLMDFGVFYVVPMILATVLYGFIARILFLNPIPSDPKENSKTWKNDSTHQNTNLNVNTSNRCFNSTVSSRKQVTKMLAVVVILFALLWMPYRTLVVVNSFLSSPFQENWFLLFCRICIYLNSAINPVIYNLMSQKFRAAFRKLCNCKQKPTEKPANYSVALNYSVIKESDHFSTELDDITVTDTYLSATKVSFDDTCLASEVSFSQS
How it was run: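 Overnight-plated (18 h, 37 °C) HEK293 cells expressing TRHR were dye-loaded 2 h, treated with compound, then stimulated with TRH at 1 nM final. Fluorescence intensity was captured every second for 3 min.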

[20] = target: Androgen receptor (Homo sapiens) (UniProt P10275); assay: qHTS assay to identify small molecule agonists of the androgen receptor (AR) signaling pathway in the presence of an antagonist (AID 1259381; calls by dose curve; note: nearly all actives have a fitted effect of over 15% in size)
Chain of Androgen receptor (Homo sapiens) (P10275 whole entry, looked up): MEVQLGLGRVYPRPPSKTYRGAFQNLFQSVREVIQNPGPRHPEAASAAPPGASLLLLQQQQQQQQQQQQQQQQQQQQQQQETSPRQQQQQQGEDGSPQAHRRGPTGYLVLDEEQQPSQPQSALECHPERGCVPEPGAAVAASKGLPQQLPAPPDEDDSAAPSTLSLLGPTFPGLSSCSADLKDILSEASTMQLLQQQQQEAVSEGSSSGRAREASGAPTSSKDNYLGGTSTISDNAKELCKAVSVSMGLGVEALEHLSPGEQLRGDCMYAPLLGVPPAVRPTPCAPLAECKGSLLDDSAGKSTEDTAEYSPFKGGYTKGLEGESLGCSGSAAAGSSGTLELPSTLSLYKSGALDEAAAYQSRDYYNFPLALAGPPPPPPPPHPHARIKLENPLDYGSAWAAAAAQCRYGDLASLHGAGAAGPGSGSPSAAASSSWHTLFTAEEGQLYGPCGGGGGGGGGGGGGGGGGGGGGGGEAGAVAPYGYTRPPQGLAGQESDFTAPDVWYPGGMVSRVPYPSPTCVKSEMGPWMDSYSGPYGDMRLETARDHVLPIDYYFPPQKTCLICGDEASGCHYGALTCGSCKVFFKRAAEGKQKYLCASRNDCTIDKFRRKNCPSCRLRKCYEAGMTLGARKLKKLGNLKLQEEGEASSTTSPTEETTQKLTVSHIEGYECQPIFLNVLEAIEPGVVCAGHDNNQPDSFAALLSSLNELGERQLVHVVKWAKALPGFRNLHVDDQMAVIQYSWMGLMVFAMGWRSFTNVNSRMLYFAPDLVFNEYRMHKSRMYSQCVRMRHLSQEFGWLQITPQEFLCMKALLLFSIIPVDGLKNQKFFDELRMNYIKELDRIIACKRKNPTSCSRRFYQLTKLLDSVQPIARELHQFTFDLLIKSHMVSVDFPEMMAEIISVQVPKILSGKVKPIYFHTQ
How it was run: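 Luminescent ONE-Glo read, 30min at room temperature, follows 16hr compound exposure (15 concentrations) of MDA-kb2 cells at 37C, 0% CO2, with nilutamide added at 3.0uM final.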

SMILES | Potency [1] | Potency [2] | outcome [3] | Potency [4] | Potency [5] | Potency [6] | Potency [7] | Potency [8] | outcome [9] | Potency [10] | outcome [11] | Potency [12] | Potency [13] | Potency [14] | Potency [15] | outcome [16] | outcome [17] | outcome [18] | outcome [19] | Potency [20]
O=C1OC(=O)c2cc([N+](=O)[O-])ccc21 | inactive | inactive | inactive | inactive | inactive | inactive | inactive | inactive | inactive | inactive | inactive | inactive | inactive | inactive | inactive | inactive | inactive | inactive |  | 
CCC(C(=O)NC(N)=O)c1ccccc1 (configuration not stated) | inactive | inactive | inactive | inactive | inactive | inactive | inactive | inactive | inactive | inactive | inactive | inactive | inactive | inactive |  | inactive | inactive | inactive | inactive | 
C=C[Si](OC)(OC)OC | inactive | inactive | inactive | inactive | inactive | inactive | inactive | inactive |  |  | inactive | inactive | inactive | inactive |  | inactive | inactive | inactive | inactive | 
CCCCN(CCO)CCO | inactive | inactive | inactive | inactive | inactive | inactive | inactive | inactive |  |  | inactive |  | inactive | inactive |  | inactive | inactive | inactive | inactive | 
OC[C@H]1O[C@@H]2O[C@H]3[C@H](O)[C@@H](O)[C@@H](O[C@H]4[C@H](O)[C@@H](O)[C@@H](O[C@H]5[C@H](O)[C@@H](O)[C@@H](O[C@H]6[C@H](O)[C@@H](O)[C@@H](O[C@H]7[C@H](O)[C@@H](O)[C@@H](O[C@H]8[C@H](O)[C@@H](O)[C@@H](O[C@H]9[C@H](O)[C@@H](O)[C@@H](O[C@H]1[C@H](O)[C@H]2O)O[C@@H]9CO)O[C@@H]8CO)O[C@@H]7CO)O[C@@H]6CO)O[C@@H]5CO)O[C@@H]4CO)O[C@@H]3CO | inactive | inactive | inactive | inactive | inactive | inactive | inactive |  | inactive | inactive | inactive |  |  | inactive | inactive | inactive |  | inactive | inactive | 
C#CC(C)(O)CC(C)C (configuration not stated) | inactive | inactive | inactive | inactive | inactive | inactive | inactive |  | inactive |  | inactive | inactive | inactive | inactive | inactive | inactive | inactive | inactive |  | 
Nc1nc2c(ncn2CCC(CO)CO)c(=O)[nH]1 | inactive | inactive | inactive | inactive | inactive | inactive | inactive | inactive | inactive | inactive | inactive | inactive | inactive | inactive |  | inactive | inactive | inactive |  | 
CC(C)CCCCCCN | inactive | inactive | inactive | inactive | inactive | inactive | inactive | inactive | inactive | inactive | inactive | inactive | inactive | inactive | inactive | inactive | inactive | inactive |  | inactive
N#CCN(CC#N)CCN(CC#N)CC#N | inactive | inactive | inactive | inactive | inactive | inactive | inactive |  | inactive | inactive | inactive | inactive | inactive | inactive | inactive | inactive | inactive | inactive |  | 
CC(C)(C)N(CCO)CCO | inactive | inactive | inactive | inactive | inactive | inactive | inactive | inactive | inactive | inactive | inactive | inactive | inactive | inactive | inactive | inactive | inactive | inactive | inactive | 
N#CC1(O)CCCCC1 | inactive | 12.3 µM (active) | inactive | inactive | inactive | inactive | inactive |  | inactive | inactive | inactive | inactive |  | inactive | inactive | inactive | inactive | inactive |  | 
c1ccc(CCCc2ccccn2)cc1 | inactive | inactive | inactive | inactive | inactive | inactive | inactive |  | inactive | inactive | inactive | inactive | inactive | inactive | inactive | inactive | inactive | inactive | inactive | 
C[C@H](O)C(=O)Nc1c(I)c(C(=O)NC(CO)CO)c(I)c(C(=O)NC(CO)CO)c1I | inactive | inactive | inactive | inactive | inactive | inactive | inactive | inactive | inactive | inactive | inactive | inactive | inactive | inactive | inactive | inactive | inactive | inactive |  | 
NC(=O)Nc1nc2ccccc2[nH]1 | inactive | inactive | inactive | inactive | inactive | inactive | inactive | inactive |  |  | inactive | inactive |  | inactive | inactive | inactive |  | inactive |  | 
COC(=O)c1ccc(C(=O)OC)c(C(=O)OC)c1 | inactive | inactive | inactive | inactive | inactive | inactive | inactive | inactive | inactive | inactive | inactive | inactive |  | inactive |  | inactive | inactive | inactive |  | 

Reference: PubChem BioAssay (Tox21)
